IL-1B inflam inh: inflammasome signaling inhibition, IL-1 beta readout. THP-1 LPS/ATP IL-1B secretion, AlphaLISA, 16 h; hits give low values. activity change, % at 57.5 µM. AID 743279. 360,000 tested, 4.7% active; in the data active means activity change below about -50%; inconclusive means mostly about -30% to -49%
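THP-1 cells pretreated 1 hr with compounds (up to 57.5 uM final), then stimulated with LPS (250 ng/mL final) plus ATP (1.25 mM final); secreted IL-1B measured by AlphaLISA after 16 hr, decreased signal indicating inhibition.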
HT1080NT lethal: kills 2HG-producing HT-1080-NT fibrosarcoma cells. 360,000 tested, 1.6% active. Potency, µM (top dose mostly 46.1 µM), for the others: at the highest dose activity, negative = less viability, most hits filed as cytotoxic. HT-1080-NT fibrosarcoma viability, CellTiter-Glo ATP luminescence, 48 h. AID 686970;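 further: NT is the 2HG producing partner of a matched IDH1 knockdown line; potency means the concentration at half of the fitted maximal effect; 0% = DMSO-treated cells and -100% = media-only wells without cells; nearly all actives have a fitted effect of over 55% in size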
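Viability of the 2HG-overproducing fibrosarcoma line after 48 hours of compound exposure at 37 degrees C was determined by luminescence with CellTiter-Glo, and concentration-effect curves were then fitted and categorized.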
DT40 TDP1 CPT: growth inhibition of DT40 Tdp1-/-;hTDP1 cells with camptothecin (screen for TDP1 inhibitors). chicken DT40 Tdp1-/-;hTDP1 cells + 20 nM CPT, ATP luminescence, 48 h. Potency, µM (titrated, usually from 46.2 µM), for inactives: at the top dose activity change, negative = growth inhibition, usual class: inhibitors. 420,000 tested, 12% active. AID 686979; further: potency means the concentration at half of the fitted maximal effect; nearly all actives have a fitted effect of over 55% in size
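Cell growth measured by CellTiter-Glo luminescence after a minimum 48 h, 37 C compound exposure with 20 nM CPT in Tdp1-knockout DT40 cells stably expressing hTDP1, seeded 400/well; qHTS titration format.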
ELG1 DNA repair: inhibitors of ELG1-dependent DNA repair in HEK293T cells; HEK293T ELG1-luciferase reporter, luminescence, 16 h; DNA damage induced by 5-fluorouridine; Potency, µM (highest dose often 46.1 µM), for inactives: at the top dose activity change, negative = inhibition, hits mostly inhibitors; 330,000 tested, 2.3% active; further: potency means the concentration at half of the fitted maximal effect; nearly all actives have a fitted effect of over 55% in size
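HEK293T cells expressing luciferase-tagged ELG1 (2,000/well) received 5-Fluorouridine plus compound or DMSO for 16 hr at 37 °C. Luciferase was read by ONE-Glo luminescence after 30 min at room temperature.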
TDP1 cell noCPT: qHTS for Inhibitors of human tyrosyl-DNA phosphodiesterase 1 (TDP1): qHTS in cells in absence of CPT. DT40 Tdp1-/- hTDP1 cells, no CPT, ATP luminescence, 48 h. Potency, µM (highest dose often 46.2 µM), for inactives: top-dose activity change, negative = growth inhibition, hits mostly inhibitors. 420,000 tested, 15% active; further: potency means the concentration at half of the fitted maximal effect; nearly all actives have a fitted effect of over 55% in size
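Stably hTDP1-transfected Tdp1-null chicken DT40 cells were treated with library compounds minus camptothecin and grown for at least 48 hr at 37 °C, after which cellular ATP was quantified by luminescence.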
HT1080 IDH1KD tx: HT-1080 IDH1 knockdown cell toxicity (counter line); 360,000 tested, 2% active; Potency, µM (series often up to 46.1 µM), for the others: at the top dose activity, negative = toxicity, usual class: cytotoxic; HT-1080 IDH1 knockdown viability, ATP luminescence, 48 h;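 further: potency means the concentration at half of the fitted maximal effect; 0% = DMSO wells and -100% = cell-free medium wells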
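Assay cells: HT-1080 with IDH1 knockdown, 750 per well, RPMI/5% FBS. Exposure: 48 h at 37 °C following 2 h pre-incubation. Read: CellTiter-Glo luminescence; fitted concentration-response, curve class assigned.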
ELG1 FLuc counter: luciferase inhibition in cell-free luciferin readout for ELG1 hits; 350 tested, 3% active; Potency, µM (top dose mostly 46.1 µM), for inactives: at the top dose activity change, negative = inhibition, most hits filed as inhibitors; cell-free firefly luciferase luminescence counter-screen, ViewLux; shares compounds with ELG1 DNA repair; further: potency means the concentration at half of the fitted maximal effect
ELG1-Luc inh: human ELG1 repair inhibition, luciferase-tagged ELG1 confirmation | Potency, µM (series often up to 46.1 µM), inactives show at the top dose activity change, negative = inhibition, hits mostly inhibitors | HEK293T ELG1-luciferase levels, luminescence; cells co-treated with 5-fluorouridine | 670 tested, 68% active | shares compounds with ELG1 DNA repair; further: potency means the concentration at half of the fitted maximal effect; nearly all actives have a fitted effect of over 55% in size
Target sequence (Q96QE3 whole entry, looked up): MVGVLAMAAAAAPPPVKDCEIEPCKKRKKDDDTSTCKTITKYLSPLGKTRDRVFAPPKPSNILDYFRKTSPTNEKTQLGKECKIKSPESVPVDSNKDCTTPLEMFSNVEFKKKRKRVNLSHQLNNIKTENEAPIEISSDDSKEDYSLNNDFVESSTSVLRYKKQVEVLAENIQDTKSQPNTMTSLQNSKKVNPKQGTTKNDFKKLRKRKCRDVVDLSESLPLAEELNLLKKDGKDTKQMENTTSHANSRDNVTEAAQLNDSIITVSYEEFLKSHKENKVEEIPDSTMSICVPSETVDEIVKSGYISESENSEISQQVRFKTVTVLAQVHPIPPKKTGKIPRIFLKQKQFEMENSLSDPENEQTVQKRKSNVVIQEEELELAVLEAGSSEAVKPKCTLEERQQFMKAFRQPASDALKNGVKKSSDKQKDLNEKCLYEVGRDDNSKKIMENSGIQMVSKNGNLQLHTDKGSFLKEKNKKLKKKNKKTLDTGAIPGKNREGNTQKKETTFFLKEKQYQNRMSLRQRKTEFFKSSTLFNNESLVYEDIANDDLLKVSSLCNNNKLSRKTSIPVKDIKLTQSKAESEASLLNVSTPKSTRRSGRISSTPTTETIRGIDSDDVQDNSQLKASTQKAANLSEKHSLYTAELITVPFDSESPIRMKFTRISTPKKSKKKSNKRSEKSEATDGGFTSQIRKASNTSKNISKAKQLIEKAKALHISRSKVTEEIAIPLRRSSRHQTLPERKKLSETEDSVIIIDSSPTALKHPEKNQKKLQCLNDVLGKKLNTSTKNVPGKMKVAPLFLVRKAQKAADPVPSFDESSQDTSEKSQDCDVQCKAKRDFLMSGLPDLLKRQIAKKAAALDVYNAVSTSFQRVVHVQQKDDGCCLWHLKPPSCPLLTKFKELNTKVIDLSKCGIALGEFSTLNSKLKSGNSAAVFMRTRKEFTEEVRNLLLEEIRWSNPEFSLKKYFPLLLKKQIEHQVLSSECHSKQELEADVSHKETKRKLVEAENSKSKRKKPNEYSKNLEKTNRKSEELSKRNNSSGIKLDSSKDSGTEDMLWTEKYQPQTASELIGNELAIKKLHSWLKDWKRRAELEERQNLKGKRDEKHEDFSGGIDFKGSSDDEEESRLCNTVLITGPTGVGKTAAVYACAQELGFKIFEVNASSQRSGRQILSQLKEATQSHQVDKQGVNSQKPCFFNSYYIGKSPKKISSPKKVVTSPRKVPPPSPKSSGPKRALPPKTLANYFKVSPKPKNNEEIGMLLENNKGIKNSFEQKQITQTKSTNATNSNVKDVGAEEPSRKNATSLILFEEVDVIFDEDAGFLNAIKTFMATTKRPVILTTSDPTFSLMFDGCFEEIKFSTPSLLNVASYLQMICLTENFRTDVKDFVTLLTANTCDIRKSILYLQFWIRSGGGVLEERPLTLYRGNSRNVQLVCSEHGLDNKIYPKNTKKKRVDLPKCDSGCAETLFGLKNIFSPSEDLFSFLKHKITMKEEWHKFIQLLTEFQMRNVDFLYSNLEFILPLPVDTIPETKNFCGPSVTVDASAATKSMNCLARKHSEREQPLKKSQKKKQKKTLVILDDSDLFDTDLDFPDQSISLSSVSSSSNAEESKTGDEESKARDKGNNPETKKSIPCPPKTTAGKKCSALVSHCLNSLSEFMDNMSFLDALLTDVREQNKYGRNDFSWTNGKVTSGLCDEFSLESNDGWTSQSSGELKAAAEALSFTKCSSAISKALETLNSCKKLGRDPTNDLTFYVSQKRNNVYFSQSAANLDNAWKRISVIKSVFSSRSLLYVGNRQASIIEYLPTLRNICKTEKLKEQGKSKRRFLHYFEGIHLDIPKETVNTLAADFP
ELG1-Luc MMS: MMS-stimulated human ELG1 repair inhibition, confirmed; Potency, µM (top dose mostly 46.1 µM), for the others: at the highest dose activity change, negative = inhibition, usual class: inhibitors; shares compounds with ELG1 DNA repair; HEK293T luciferase-tagged ELG1 level, MMS stimulated; 670 tested, 53% active; further: potency means the concentration at half of the fitted maximal effect; nearly all actives have a fitted effect of over 60% in size
ELG1 5FU viab: confirmation of ELG1 repair inhibitors: viability with 5FU; Potency, µM (series often up to 46.1 µM), for inactives: top-dose activity change, negative = viability loss, hits mostly cytotoxic; cell viability with 5-FU, ELG1-dependent repair; 670 tested, under 10 active; shares compounds with ELG1 DNA repair;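 further: ELG1-luc HEK293T cells cotreated with 5-fluorouridine at 10 µM final; potency means the concentration at half of the fitted maximal effect; viability measured 16 h after compound addition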
ELG1 MMS viab: confirmation of ELG1 repair inhibitors: viability with MMS | shares compounds with ELG1 DNA repair | Cell viability with MMS, ELG1-dependent DNA repair | Potency, µM (top dose mostly 46.1 µM), for inactives: at the highest dose activity change, negative = viability loss, most hits filed as cytotoxic | 670 tested, 33% active;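 further: ELG1-luc HEK293T cells co-treated with 10 µM MMS; potency means the concentration at half of the fitted maximal effect; viability read 16 h after compound addition; nearly all actives have a fitted effect of over 60% in size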
ELG1 unstim viab: unstimulated viability counter-screen for ELG1 repair hits; shares compounds with ELG1 DNA repair; cell viability counter-screen, unstimulated, luminescence; Potency, µM (highest dose often 45.9 µM), inactives show at the top dose activity change, negative = loss of viability, usual class: cytotoxic; 900 tested, 8% active;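 further: potency means the concentration at half of the fitted maximal effect; compound exposure lasted 16 hours before reading; nearly all actives have a fitted effect of over 55% in size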
FLuc biochem: inhibits purified firefly luciferase, counter-screen for ELG1 hits | Potency, µM (series often up to 57.5 µM), for the others: at the highest dose activity, negative = inhibition, most hits filed as inhibitors | 350 tested, 10% active | purified firefly luciferase, luminescence counter-screen | shares compounds with ELG1 DNA repair; further: potency means the concentration at half of the fitted maximal effect
* hit, by the source's call. An excerpt weighted towards active compounds, which were near 19% of everything screened. Unless noted, the call rests on the fitted dose curve; in most records, active means well fitted curve in the direction sought with a large enough effect; inconclusive means small, poorly fitted or top-dose-only effect, or another doubt; inactive means no such curve, though single readings can be large; an effect the other way counts as inactive or inconclusive. Unless noted, on the % scale 0 is the no-effect control and ±100 the full control effect.

For COc1ccc(Cl)cc1Nc1nc(Cl)nc(NCCO)n1 the results were IL-1B inflam inh -26, HT1080NT lethal -1%, DT40 TDP1 CPT inconclusive, TDP1 cell noCPT inconclusive and HT1080 IDH1KD tx -1%.
Cc1cc(C)c(C#N)c(SCC(=O)Nc2cc(C)on2)n1 was read as IL-1B inflam inh 0, HT1080NT lethal 1%, DT40 TDP1 CPT -7%, ELG1 DNA repair inconclusive, TDP1 cell noCPT -8%, HT1080 IDH1KD tx -3% and ELG1 unstim viab -4%.
`COc1ccc(-n2c(C)c([N+](=O)[O-])c3ccc(O)c(CN(C)C)c32)cc1` gave IL-1B inflam inh -59*, HT1080NT lethal 1%, DT40 TDP1 CPT inconclusive, ELG1 DNA repair 0.92µM*, TDP1 cell noCPT 2.6µM*, HT1080 IDH1KD tx -4%, ELG1 FLuc counter inconclusive, ELG1-Luc inh 1.4µM*, ELG1-Luc MMS 2.5µM*, ELG1 5FU viab -2%, ELG1 MMS viab 6%, ELG1 unstim viab inconclusive and FLuc biochem 6%.
Screening CC(=O)c1ccc(NC(=O)CS(=O)(=O)c2cn(CC(=O)N3CCOCC3)c3ccccc23)cc1 returned IL-1B inflam inh -16, HT1080NT lethal 20%, DT40 TDP1 CPT 19%, ELG1 DNA repair 7%, TDP1 cell noCPT 2% and HT1080 IDH1KD tx 1%.
`COc1ccccc1NC(=O)CSc1nnc(-c2ccccc2)o1` gave IL-1B inflam inh 8, HT1080NT lethal 1%, DT40 TDP1 CPT 4%, ELG1 DNA repair inconclusive, TDP1 cell noCPT -10%, HT1080 IDH1KD tx 3% and ELG1 unstim viab inconclusive.
COc1cc(/C=C/C(=O)Nc2ccc3nc4n(c(=O)c3c2)CCCC4)cc(OC)c1OC was read as IL-1B inflam inh inconclusive, HT1080NT lethal -3%, DT40 TDP1 CPT inconclusive, ELG1 DNA repair 4.6µM*, TDP1 cell noCPT inconclusive, HT1080 IDH1KD tx -11%, ELG1-Luc inh 2.8µM*, ELG1-Luc MMS 10µM*, ELG1 5FU viab inconclusive, ELG1 MMS viab -3% and ELG1 unstim viab -15%.
For N#Cc1ccsc1NC(=O)CSc1nncs1 the results were IL-1B inflam inh 39, HT1080NT lethal -4%, DT40 TDP1 CPT -12%, ELG1 DNA repair inconclusive, TDP1 cell noCPT 16%, HT1080 IDH1KD tx -6% and ELG1 unstim viab -16%.
O=C(CSc1nnc(-c2cccnc2)o1)Nc1ccccn1 was read as IL-1B inflam inh -10, HT1080NT lethal 8%, DT40 TDP1 CPT -30%, ELG1 DNA repair inconclusive, TDP1 cell noCPT -17%, HT1080 IDH1KD tx 13%, ELG1 FLuc counter 193%, ELG1 unstim viab inconclusive and FLuc biochem -3%.
COc1ccc(C(=O)N/N=C/c2cc(Br)ccc2O)cc1OC was read as IL-1B inflam inh 124, HT1080NT lethal inconclusive, DT40 TDP1 CPT 2.3µM*, ELG1 DNA repair 2.1µM*, TDP1 cell noCPT 3.3µM*, HT1080 IDH1KD tx inconclusive, ELG1-Luc inh 4µM*, ELG1-Luc MMS 13µM*, ELG1 5FU viab 19%, ELG1 MMS viab 16µM* and ELG1 unstim viab -13%.
For CCCn1c(N2CCN(CC(=O)c3c(C)n(C)c4ccc(OC)cc34)CC2)nc2c1c(=O)[nH]c(=O)n2C the results were IL-1B inflam inh -19, HT1080NT lethal -23%, DT40 TDP1 CPT inconclusive, ELG1 DNA repair 1.5µM*, TDP1 cell noCPT 21µM*, HT1080 IDH1KD tx inconclusive, ELG1 FLuc counter -6%, ELG1-Luc inh 3.5µM*, ELG1-Luc MMS inconclusive, ELG1 5FU viab inconclusive, ELG1 MMS viab -18%, ELG1 unstim viab inconclusive and FLuc biochem -15%.
`COc1ccc(-c2oc3ncn4nc(COc5ccccc5C)nc4c3c2-c2ccc(OC)cc2)cc1` gave DT40 TDP1 CPT 2% and TDP1 cell noCPT 2%.
COc1ccccc1C(=O)N1CCN(C(=O)[C@H]2O[C@@H](n3ccc(=O)[nH]c3=O)[C@H](O)[C@@H]2O)CC1 was read as IL-1B inflam inh -20, HT1080NT lethal -21%, DT40 TDP1 CPT -6%, TDP1 cell noCPT -9% and HT1080 IDH1KD tx -3%.
`Cc1cc(C(=O)COC(=O)C2=COCCO2)c(C)n1-c1ccccc1` gave IL-1B inflam inh 5, HT1080NT lethal 7%, DT40 TDP1 CPT inconclusive, ELG1 DNA repair inconclusive, TDP1 cell noCPT inconclusive, HT1080 IDH1KD tx -14%, ELG1 FLuc counter 11µM*, ELG1 unstim viab inconclusive and FLuc biochem 0.092µM*.
For COc1ccc(S(=O)(=O)N2CCCCC2)cc1NC(=O)c1cccc(S(=O)(=O)N2CCOCC2)c1 the results were IL-1B inflam inh 0, HT1080NT lethal 3%, DT40 TDP1 CPT inconclusive, TDP1 cell noCPT inconclusive and HT1080 IDH1KD tx 6%.

From PubChem BioAssay
